A short description of experiment [1]: qHTS assay for small molecules that induce genotoxicity in human embryonic kidney cells expressing luciferase-tagged ATAD5 (AID 651632). Further: nearly all actives have a fitted effect of over 15% in size. Further: potency means the concentration at half of the fitted maximal effect. In outline: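 HEK293T cells carrying a luciferase reporter tagged to ATAD5 were exposed to compound or DMSO vehicle for 16 hr at 37C, 5% CO2. Amplite was added, and after 30 min at room temperature luciferase activity was read as a marker of ATAD5 induction.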
A general note: qHTS replaces the single test concentration by a dilution series.

The nature of experiment [2]: qHTS assay for small molecule agonists of the p53 signaling pathway - cell viability (AID 651633; calls by dose curve; further: nearly all actives have a fitted effect of over 30% in size; further: potency means the concentration at half of the fitted maximal effect). The essentials: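 Viability counter-read: CellTiter-Glo luminescence (30 min, room temperature) in the same p53RE-bla plates. These plates had been exposed to compounds for 16 h at 37 C.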
The nature of experiment [3]: qHTS assay for small molecules that induce genotoxicity in human embryonic kidney cells expressing luciferase-tagged ATAD5 - cell viability (AID 651634; calls by dose curve; further: nearly all actives have a fitted effect of over 25% in size; further: potency means the concentration at half of the fitted maximal effect). In outline:
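HEK293T cells expressing luciferase-tagged ATAD5 were exposed to compound or DMSO for 15.5 hr at 37C, 5% CO2. Viability was then read as live-cell protease activity by CellTiter-Fluor fluorescence after 30 min at 37C.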

Experiment [4] is described as follows: qHTS assay for small molecule disruptors of the mitochondrial membrane potential - cell viability (AID 720634; calls by dose curve; further: nearly all actives have a fitted effect of over 20% in size; further: potency means the concentration at half of the fitted maximal effect). In outline:
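HepG2 cells seeded overnight at 37 C, then exposed to compound or DMSO for 1 hr at 37 C, 5% CO2. m-MPI dye added, then CellTiter-Glo for 30 min at room temperature; viability read as ATP luminescence.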

A short description of experiment [5]: qHTS assay for small molecule disruptors of the mitochondrial membrane potential (AID 720635). Further: potency means the concentration at half of the fitted maximal effect. In outline:
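Mitochondrial membrane potential tracked with Mito-MPS dye, red aggregates (ex 540/em 590 nm) against green monomers (ex 490/em 535 nm). Compound treatment 1 hr at 37C, dye 30 min in HepG2.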

Experiment [6] is described as follows: qHTS assay to test for compound auto fluorescence at 590 nm (red) in HepG2 cells (AID 720674). The essentials: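 We screened compounds on adherent HepG2 cells, incubating them for an hour at 37 C in 5% CO2 before reading emission at 590 nm under 540 nm excitation; values reflect equivalence to Rose Bengal sodium fluorescence.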
A short description of experiment [7]: qHTS assay to test for compound auto fluorescence at 535 nm (green) in HepG2 cells (AID 720675).
A short description of experiment [8]: qHTS assay to test for compound auto fluorescence at 460 nm (blue) in HEK293 cells (AID 720678). The essentials:
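HEK293, 2,000 cells/well, 10% dialyzed FBS; attach 4-5 hr 37C; pin compound or DMSO; o/n 37C/5% CO2; fluorescence 405/460 nm; triamterene-equivalent units.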

A short description of experiment [9]: qHTS assay to test for compound auto fluorescence at 590 nm (red) in HEK293 cells (AID 720679). In outline: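 Intensity at 540nm excitation and 590nm emission is reported as Rose Bengal sodium-equivalent autofluorescence. Measurements followed overnight exposure (37C, 5% CO2) of HEK293 cells, 2,000 per well, to 23 nL compound.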
Experiment [10] in a line: qHTS assay for small molecule agonists of the p53 signaling pathway (AID 651631; calls by dose curve; further: nearly all actives have a fitted effect of over 15% in size; further: potency means the concentration at half of the fitted maximal effect). In outline:
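Agonist mode screen using a stably integrated beta-lactamase gene under p53 response elements in HCT-116 cells. Compound exposure lasts 16 h at 37 °C; fluorescence intensity is measured following 2 h FRET substrate loading.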

Records with an inconclusive call do not appear. Calls of active or inactive are those of the source. Unless noted, the call rests on the fitted dose curve; in most records, active means well fitted curve in the direction sought with a large enough effect in the repeat runs; inconclusive means weak or mixed curves; inactive means no such curve, though single readings can be large; an effect the other way counts as inactive or inconclusive.

For `O=C(OC[C@H]1O[C@](O)(COC(=O)c2cccnc2)[C@@H](OC(=O)c2cccnc2)[C@@H]1OC(=O)c1cccnc1)c1cccnc1`, the Potency entry in experiment [1], in [2], in experiment [3], in [4], in experiment [5] and in [6] was “inactive” each time. Also, the Potency result in experiment [7], in experiment [8] and in experiment [9] was “inactive” throughout.
In the case of `CO[C@H]1[C@@H](O)[C@H](N)[C@@H](O[C@H]2O[C@H]([C@H](C)N)CC[C@H]2N)[C@H](O)[C@@H]1N(C)C(=O)CN`, the Potency entry in experiment [1], in experiment [2], in [3], in experiment [4], in [5] and in experiment [6] was “inactive” each time. Besides, the Potency entry in [7], in [8] and in experiment [9] was “inactive” in each case.
Turning to `OCC(O)COc1ccc(Cl)cc1` (stereo unspecified), the Potency result in experiment [1], in [2], in experiment [3], in [4], in experiment [5] and in experiment [6] was “inactive” each time. In addition, the Potency entry in experiment [7], in [8] and in experiment [9] was “inactive” in each case.
Regarding `Nc1ncnc2c1ncn2[C@@H]1O[C@H](COP(=O)(O)OP(=O)(O)OP(=O)(O)O)[C@@H](O)[C@H]1O`, the Potency in experiment [10] was 26.6 µM (active); in [4] it was 9.44 µM (active). Moreover, the Potency entry in experiment [2], in [3], in experiment [6], in [7], in experiment [8] and in [9] was “inactive” each time.
As to `CCCCCCCCCCCCCCCC(=O)OC[C@@H](O)[C@H]1OC[C@H](O)[C@H]1O`, the Potency result in experiment [1], in experiment [2], in [3], in experiment [4], in [5] and in experiment [6] was “inactive” each time. Moreover, the Potency result in experiment [7], in [8] and in experiment [9] was “inactive” throughout.
Consider `C[C@@H]1C[C@H]2[C@@H]3CCC4=CC(=O)C=C[C@]4(C)[C@@]3(F)[C@@H](O)C[C@]2(C)[C@@]1(O)C(=O)COC(=O)c1cccc(S(=O)(=O)O)c1`, for which the Potency entry in [10], in experiment [2], in experiment [3], in [4], in [6] and in [7] was “inactive” in each case. Moreover, the Potency entry in experiment [8] and in experiment [9] was “inactive” throughout.
`COc1ccc(/C=C/C(=O)OCCC(C)C)cc1`: the Potency entry in [10], in experiment [2], in experiment [3], in [4], in experiment [5] and in [6] was “inactive” each time. Further, the Potency entry in [7], in experiment [8] and in [9] was “inactive” each time.
Turning to `CC[C@H](C)[C@@H]1NC(=O)[C@H](Cc2ccc(O)cc2)NC(=O)[C@@H](N)CSSC[C@@H](C(=O)N2CCC[C@H]2C(=O)N[C@@H](CC(C)C)C(=O)NCC(N)=O)NC(=O)[C@H](CC(N)=O)NC(=O)[C@H](CCC(N)=O)NC1=O`, the Potency result in experiment [1], in experiment [2], in experiment [3], in [4], in experiment [5] and in experiment [6] was “inactive” each time. Moreover, the Potency result in experiment [7], in experiment [8] and in [9] was “inactive” in each case.
Consider `COC(=O)CCC[N+](C)(C)C`, for which the Potency entry in [1], in [2], in [3], in [4], in experiment [5] and in experiment [6] was “inactive” throughout. The Potency result in experiment [7], in experiment [8] and in experiment [9] was “inactive” in each case.
As to `O=P(O)(O)OC[C@H]1O[C@](O)(COP(=O)(O)O)[C@@H](O)[C@@H]1O`, the Potency result in experiment [1], in experiment [2], in experiment [3], in experiment [4], in [5] and in [6] was “inactive” throughout. Further, the Potency entry in [7], in experiment [8] and in [9] was “inactive” in each case.
With `CCCC(=O)Nc1ncnc2c1ncn2[C@@H]1O[C@@H]2COP(=O)(O)O[C@H]2[C@H]1OC(=O)CCC`, the Potency result in [10], in [2], in experiment [3], in experiment [4], in experiment [5] and in experiment [6] was “inactive” each time. The Potency entry in experiment [7], in experiment [8] and in [9] was “inactive” each time.
Turning to `O=C(Nc1ccc(O)cc1)c1ccccc1O`, the Potency entry in experiment [10], in experiment [2], in experiment [3], in [6], in experiment [7] and in experiment [8] was “inactive” throughout. Besides, the Potency result in [9] is “inactive”. Also, the Potency in experiment [5] is 5.96 µM (active).
As to `Cc1ccc(/C(=C\CN2CCCC2)c2cccc(/C=C/C(=O)O)n2)cc1`, the Potency entry in [10], in experiment [2], in experiment [3], in experiment [4], in experiment [6] and in experiment [7] was “inactive” in each case. Besides, the Potency entry in experiment [8] and in [9] was “inactive” in each case.
On to `COC(F)(F)C(Cl)Cl`, for which the Potency result in [1], in experiment [2], in experiment [3], in [4], in experiment [5] and in experiment [6] was “inactive” in each case. Further, the Potency result in experiment [7], in [8] and in experiment [9] was “inactive” each time.
As for `CN(C)C(=O)CCSC(SCCC(=O)O)c1cccc(/C=C/c2ccc3ccc(Cl)cc3n2)c1` (stereo unspecified), the Potency in [1] was 4.73 µM (active); in [2], 29.8 µM (active); in [3] it was 23.7 µM (active); in experiment [4] it was 29.8 µM (active); in [5], 24.8 µM (active). Further, the Potency result in experiment [6], in experiment [7], in [8] and in experiment [9] was “inactive” in each case.
Turning to `CCOc1ccc(N=Nc2ccc(N)cc2N)cc1`, the Potency in [1] is 0.168 µM (active); in experiment [3], 2.37 µM (active); in experiment [4], 11.9 µM (active); in [5], 1.68 µM (active). Besides, the Potency result in experiment [2], in [6], in experiment [7], in experiment [8] and in [9] was “inactive” each time.
As for `NC(Cc1ccccc1)C(=O)O` (stereo unspecified), the Potency entry in [10], in experiment [2], in experiment [3], in experiment [4], in experiment [5] and in [7] was “inactive” throughout. The Potency result in experiment [8] and in experiment [9] was “inactive” each time.
Consider `CC(NNC(=O)c1ccccc1)c1ccccc1` (stereo unspecified), for which the Potency entry in [10], in experiment [2], in experiment [3], in experiment [4], in experiment [6] and in experiment [7] was “inactive” each time. For the same molecule, the Potency entry in [8] and in experiment [9] was “inactive” in each case. Besides, the Potency in experiment [5] was 24.8 µM (active).
For the molecule `CNC(=O)[C@H](Cc1c[nH]c2ccccc12)NC(=O)[C@@H](CC(=O)NO)CC(C)C`, the Potency result in experiment [10], in [2], in experiment [3], in experiment [4], in [5] and in experiment [6] was “inactive” in each case. The Potency entry in experiment [7], in [8] and in [9] was “inactive” throughout.
